Screen size: about 1,100 compounds; about 100 (9.1%) were called active.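 Rule for the calls: active = inhibition above a per-plate limit, the mean inhibition of that plate's test compounds plus 3 SD (cut at about 25% in these data); inactive = the rest.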 The list is a sample of the results.

The nature of this test: nonselective Gq signaling antagonists, untransfected CHO – cell-based, fluorescence, CHO-K1, triplicate, counter-screen for OX1R antagonist project (AID 492965).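 Note: 0% = ATP challenge with DMSO and 100% = DMSO without ATP.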 The note with it: parental CHO-K1, ATP-induced calcium, Fluo-8 fluorescence; at 5.6 µM; active compounds read high.
Take `CCOc1cc(/C=C(\C#N)c2nc(-c3cccs3)c(NC(C)=O)s2)ccc1O`: the inhibition was 14.1% (inactive).

Regarding `CCCc1nc2c(c(=O)c3ccccc3n2C)c(=O)n1C1CCCCCC1`, the inhibition was -3.88% (inactive).

On to `CC(Oc1ccc2ccccc2c1)C(=O)NNC(=S)NC(=O)c1ccco1` (stereo not given), for which the inhibition is -8.71% (inactive).

As to `C/C(N)=C(/C#N)C(=O)COC(=O)c1cc(-c2ccc(C)cc2)nc2ccccc12`, the inhibition is -4.89% (inactive).

On to `CCOc1ccc(CCNC(=O)C(CC)n2nc(C)n3c(cc4sccc43)c2=O)cc1OCC` (stereo not given), for which the inhibition is -2.6% (inactive).

For the compound `O=C(Nc1cccc(NC(=O)N2CCN(c3ccccc3)CC2)c1)N1CCN(c2ccccc2)CC1`, the inhibition is 6.96% (inactive).

As to `Cc1ccc2c(C)c(C(=O)N(C)CCC3CCCCO3)oc2c1C` (stereo not given), the inhibition is -10% (inactive).

Take `CC(=O)Nc1cccc(OCC(=O)/C=C2\N(C)c3ccccc3C2(C)C)c1`: the inhibition was 6.99% (inactive).

Take `O=C(Cn1[nH]c(=O)c2ccccc2c1=O)Nc1cccc(-c2nnc3n2CCCCC3)c1`: the inhibition was -5.39% (inactive).

For the compound `O=C(OC1CCOC1=O)c1ccc(-c2nc3ccccc3s2)s1` (stereo not given), the inhibition is 10.7% (inactive).

Take `O=C(N/N=C/c1c(Cl)[nH]c2ccccc12)c1sc2ccccc2c1Cl`: the inhibition is 10.8% (inactive).

With `COc1ccc(/C=C/C(=O)c2ccc(NS(=O)(=O)c3ccc(C)cc3)cc2)cc1O`, the inhibition was 2.08% (inactive).

With `N#CC(=C1SC=CS1)c1nc(-c2ccccc2)cs1`, the inhibition was -3.94% (inactive).

Consider `CC1(C)C2CC=C(/C=N/NC(=O)C3CC3)C1C2` (stereo not given), for which the inhibition is -15% (inactive).

On to `COCc1c(C(=O)OCC(=O)Nc2ccc(OC(F)F)cc2)oc2ccccc12`, for which the inhibition is -3.09% (inactive).

As for `Cc1cc(C)cc(NC(=O)C2CCCN2S(=O)(=O)c2cccc3cccnc23)c1` (stereo not given), the inhibition was -10.6% (inactive).

Turning to `N#C/C(=C/c1ccc(N2CCCCC2)o1)C(=O)NCCc1c[nH]c2ccccc12`, the inhibition was 31.6% (active).

On to `COc1ccccc1CNC(=O)C1CCCN(S(=O)(=O)c2cccc3cccnc23)C1` (stereo not given), for which the inhibition was -8.22% (inactive).

As for `NC(=O)C1=C[C@@H](c2ccc3c(c2)OCO3)C[C@@H](OCCCCO)O1`, the inhibition was -5.99% (inactive).

For `Cc1cccc(NS(=O)(=O)c2cccc(C(=O)NNC(=O)c3ccccc3O)c2)c1`, the inhibition was 15.6% (inactive).

`CCOc1ccc(/C=C/C(=O)OCC(=O)c2ccccc2OC)cc1OC`: the inhibition was -17.5% (inactive).

Consider `COc1cc(CN2CC(C)CC(C)C2)cc([N+](=O)[O-])c1O` (stereo not given), for which the inhibition is 22.2% (inactive).

As to `c1coc(CNc2ncnc3ccccc23)c1`, the inhibition is 26.1% (active).

As to `CCCCC(=O)NNC(=S)NC(=O)C(c1ccccc1)c1ccccc1`, the inhibition is 34.8% (active).

In the case of `Cc1cccc(NC(=O)Nc2cccc(Oc3c(F)c(F)c(F)c(F)c3F)c2)c1`, the inhibition is 38.9% (active).

Take `CCOC(=O)c1cccc(NC(=O)CN(c2ccc(C)cc2)S(=O)(=O)c2c(C)noc2C)c1`: the inhibition was -18.6% (inactive).

As for `COc1ccc(N2CC(C(=O)NCCN3C(=O)S/C(=C\c4cccnc4)C3=O)CC2=O)c(OC)c1` (stereo not given), the inhibition is -8.16% (inactive).

In the case of `COc1cc2ccccc2cc1C(=O)Nc1ccc(N2CCOCC2)cc1`, the inhibition is -8.59% (inactive).

In the case of `Cn1c(N)c(C(=O)COC(=O)c2ccc3ccccc3c2)c(=O)n(C)c1=O`, the inhibition is 1.91% (inactive).

For the compound `CCOC(=O)N1CCN(c2cc(C)c([N+](=O)[O-])cc2F)CC1`, the inhibition is 13.3% (inactive).

`C=CCn1c(SCC(=O)Nc2nc3ccccc3s2)nnc1-c1ccccc1O`: the inhibition was -4.55% (inactive).

As for `N/C(=N\OC(=O)Nc1ccc(Cl)c(Cl)c1)c1ncc(C(F)(F)F)cc1Cl`, the inhibition is 14.7% (inactive).

Turning to `Cc1ccc(NC(=O)COc2ccc(-n3ccnc3)cc2)cc1Cl`, the inhibition is 15.7% (inactive).

Turning to `O=C1C=C(c2ccc(Cl)cc2)C(=O)N1Nc1ccccc1`, the inhibition was 22.4% (inactive).

For the compound `CCn1c(SCC(=O)c2ccc3ccccc3c2)nnc1-c1cccs1`, the inhibition was -8.88% (inactive).

As to `CCCCCCCC(=O)NC(Nc1ccccc1OC)C(Cl)(Cl)Cl` (stereo not given), the inhibition is -10.6% (inactive).

Consider `O=C1c2ccccc2S(=O)(=O)N1CC(O)Cn1c2ccccc2c2ccccc21` (stereo not given), for which the inhibition is 4.28% (inactive).

For the compound `Nc1nc(COC(=O)CCC(=O)c2ccc(Cl)cc2)nc(Nc2ccccc2)n1`, the inhibition was -7.47% (inactive).

With `N#C/C(=C1\CCCN1)c1nc(-c2ccccc2)cs1`, the inhibition was 3.08% (inactive).

For `O=C(CCCN1CCc2[nH]c3ccc(F)cc3c2C1)c1ccc(F)cc1`, the inhibition was 26.8% (active).

In the case of `S=C(NCc1ccc(Cl)cc1)NC12CC3CC(CC(C3)C1)C2`, the inhibition was 14% (inactive).

For `CCCN(CC(=O)Nc1ccccc1OC)C(=O)CCC(=O)c1ccc(F)cc1`, the inhibition was -5.67% (inactive).

For the compound `COc1ccc2sc(-c3ccc(N(C)C)cc3)c(C#CCO)c2c1`, the inhibition was -6.95% (inactive).

For `Cc1ccccc1S(=O)(=O)N1[C@@H](c2cccc(Cl)c2)C(C(=O)O)=CC[C@H]1c1ccc(Cl)cc1`, the inhibition was 13.3% (inactive).

On to `CCOC(=O)c1c(-c2ccc(C)cc2C)csc1NC(=O)CSc1nnnn1C`, for which the inhibition is -6.6% (inactive).

As for `CC(C)(C)NC(=O)CN(C(=O)c1csnn1)c1ccccc1-c1ccccc1`, the inhibition is -0.67% (inactive).

Turning to `CCOC(=O)N1CCN(C(=O)c2ccc(S(=O)(=O)Nc3cccc(C(F)(F)F)c3)cc2)CC1`, the inhibition is 9.17% (inactive).

For `N#Cc1nc(-c2cccc3ccccc23)oc1N`, the inhibition is -11.2% (inactive).

In the case of `Cc1cc(-c2ccc(C)c(S(=O)(=O)NC(C)Cc3ccco3)c2)on1` (stereo not given), the inhibition was -8.08% (inactive).

For `Cc1cc(C(=O)NC2CCCc3c2cnn3-c2cccc(C)c2C)c(C)o1` (stereo not given), the inhibition is 34% (active).

As for `CC1CCCN(CC(O)COCc2ccccc2)C1` (stereo not given), the inhibition is -5.68% (inactive).

As for `O=C(N/N=C/c1sc(N2CCCCC2)nc1-c1cccs1)c1cccnc1`, the inhibition was -6.04% (inactive).

`COc1ccc2[nH]cc(/C=C(/C#N)S(=O)(=O)c3ccccc3)c2c1`: the inhibition was -11.6% (inactive).

For `Cc1cc(N2CCCC2=O)cc(C)c1S(N)(=O)=O`, the inhibition was -0.33% (inactive).

Consider `O=C(Nc1cccc2cccnc12)c1cccc(N2C(=O)CCC2=O)c1`, for which the inhibition was -5.5% (inactive).

For `COC(=O)c1sccc1NC(=O)CSc1ccccc1NS(=O)(=O)c1cc(Cl)ccc1Cl`, the inhibition was 8.36% (inactive).

Consider `COc1cccc(/C=N/Nc2cc(C)nc(-c3ccccc3O)n2)c1O`, for which the inhibition was -5.66% (inactive).

Take `COc1cccc(/C=N/NC(=O)c2[nH]nc3c2CCc2ccccc2-3)c1O`: the inhibition was -10.5% (inactive).

Take `CCC(=O)N(C)C(c1ccccc1Cl)c1nnnn1-c1c(C)cccc1C` (stereo not given): the inhibition was -6.17% (inactive).

Regarding `CCc1ccccc1OCC(=O)Nc1ccc(C)c(S(=O)(=O)N2CCCCCC2)c1`, the inhibition is 2.45% (inactive).

`CN(c1ccccc1)S(=O)(=O)c1cccc(NC(=O)Cc2ccc(Cl)cc2)c1`: the inhibition was 6.81% (inactive).

In the case of `COc1cccc(C(=O)NC(=O)Nc2nc(C)cc(C(F)(F)F)n2)c1`, the inhibition is -10.8% (inactive).

For the compound `O=C(NC(Cc1c[nH]c2ccccc12)C(=O)N/N=C/c1ccc(Br)cc1)c1cccs1` (stereo not given), the inhibition was 3.66% (inactive).

Take `S=c1[nH]nc(-c2cc(-c3ccccc3)n[nH]2)n1/N=C/c1c2ccccc2cc2ccccc12`: the inhibition was -7.45% (inactive).

Consider `Cc1ccc(S(=O)(=O)N2CCN(c3ncnc4ccccc34)CC2)cc1`, for which the inhibition is 50.8% (active).
